The whole screen tested about 320,000 compounds, of which about 2,100 (0.66%) were called active. Inconclusive results (about 53%) are left out. Calls come from the whole dose curve; as a rule, active = well fitted inhibition curve with a large enough effect in the signal ratio, with a control signal flat (not every such curve was filed as active); inconclusive = small, poorly fitted or top-dose-only effect, or effect the other way, or a change in a side signal; inactive = flat fitted curve, though single readings scatter; the % refers to the signal ratio. Shown is part of a subset that was picked to be rich in actives.
Potency is the fitted concentration of half-maximal effect.

The nature of the assay: qHTS Assay for Lipid Storage Modulators in Drosophila S3 Cells.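 For cell number change: cells counted by Cell Tracker Red CMTPX staining in the red channel.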 For lipid storage change, negative = inhibition: % is set by controls: 0 for no effect and ±100 for the full control effect. The following applies: BODIPY lipid droplet fluorescence, 18-24 h, cells fed with added oleic acid; cell number change: measured here: cell count max response; series mostly up to 46.1 µM; lipid storage change, negative = inhibition: at the top concentration. The gist of the method:
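Laser-scanning cytometry quantifies lipid droplet accumulation (500–530 nm total intensity; droplet/cell object ratio) in oleic acid-fed (400 uM added) Drosophila S3 cells treated with a concentration series. 20 uM Triacsin C defined 100% inhibition.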
(In general: In qHTS, concentration-response curves come from the screen itself.)
Consider `CCCOc1ccc(N2C(=O)CC(N3CCN(c4ccccc4F)CC3)C2=O)cc1` (configuration not stated), for which the “lipid storage change, negative = inhibition” value was 11.8% (inactive) and the cell number change is -7.57%. The like results for `CC(C)(C)OC(=O)[C@H](Cc1ccccc1)NC(=O)c1[nH]cnc1C(=O)Nc1ccc(Cl)cc1` were, in that order, -47.5% (inactive) and -19.3%. With `COC(=O)CNc1nc(C2CC2)nc2c1nnn2Cc1ccccc1Cl`, the “lipid storage change, negative = inhibition” value is -17.4% (inactive) and the cell number change was -11.7%. For `CCOc1ncccc1C(=O)N(CC)CC(=O)Nc1ccc(NC(C)=O)cc1`, in that order: 8.07% (inactive) and 4.04%.

Regarding `COc1ccc(Nc2c3c(nc4ccccc24)CCC3)cc1`, the “lipid storage change, negative = inhibition” value is 5.42% (inactive) and the cell number change stood at 21.3%. For `CC(Sc1ccccc1)C(=O)N1CCN(S(=O)(=O)c2ccccc2)CC1` (configuration not stated), the Potency was 0.0103 µM (active) and the cell number change is 22.7%. The like results for `O=C(Nc1ccccc1N1CCCCC1)c1ccc(-c2ccc(Cl)cc2)o1` were, in that order, 14.6 µM (active) and 1.36%.

As for `O=C(NCCCN1CCOCC1)c1sc2cc(Cl)ccc2c1Cl`, the “lipid storage change, negative = inhibition” value was 28.1% (inactive) and the cell number change is 0.814%. Turning to `O=C(Cc1ccccc1)NNS(=O)(=O)c1ccc([N+](=O)[O-])cc1`, the Potency is 1.46 µM (active) and the cell number change was 0.088%. For `COc1ccc(CC(=O)Nc2cc(S(=O)(=O)N3CCCCC3)ccc2C)cc1OC`, the “lipid storage change, negative = inhibition” value was -0.673% (inactive) and the cell number change came to -3.08%. For `Cc1ccc(S(=O)(=O)CCSc2ccc(C(F)(F)F)cn2)cc1`, in that order: 6.53% (inactive) and 21.4%.

On to `CC(=O)c1nn(-c2cccc(Br)c2)cc1C(=O)c1ccccc1`, for which the “lipid storage change, negative = inhibition” value is 18.9% (inactive) and the cell number change was -13.8%. `O=C(Nc1nncs1)c1ccccc1Br`: the Potency was 32.6 µM (active) and the cell number change was 9.55%. With `CCc1cc(=O)oc2c(C)c(OCC(=O)N3CCC(C(=O)O)CC3)ccc12`, the “lipid storage change, negative = inhibition” value was 8.85% (inactive) and the cell number change is -9.69%. `CC1(C(=O)NCc2ccc(Cl)c(Cl)c2)Oc2cccnc2NC1=O` (configuration not stated): the “lipid storage change, negative = inhibition” value was 25.5% (inactive). Turning to `O=C(CN1C(=O)c2ccccc2S1(=O)=O)Nc1ccccc1C(=O)NCc1ccco1`, the “lipid storage change, negative = inhibition” value is 13.6% (inactive) and the cell number change was -1.22%. On to `CC(C)(C)NC(=O)CN(C(=O)C(=O)Nc1ccc2c(c1)OCCO2)C(C)(C)C`, for which the “lipid storage change, negative = inhibition” value is -0.996% (inactive) and the cell number change came out at -1.34%. For `CCOc1ccc(NC(=S)N2CCC(c3nc4ccccc4[nH]3)CC2)cc1`, in that order: -3.34% (inactive) and 0.472%. The like results for `CCOc1ccc(-n2ccnc(SCC(=O)NCCc3ccccc3)c2=O)cc1` were, in that order, 22.2% (inactive) and -8.43%. For the compound `Cc1ccc(N(C)S(=O)(=O)c2c[nH]c3ccc([N+](=O)[O-])cc23)cc1`, the outcome was inactive and the cell number change amounted to 2.95%. Consider `Cc1ccc2c(c1)c1nnc(SCC(=O)NC3CC3)nc1n2C`, for which the Potency was 5.8 µM (active) and the cell number change is 0.855%. For `CC1(C)Cc2c(c(=S)nc(-c3ccccc3)n2CCO)CO1`, in that order: 0.259 µM (active) and -12.1%.

As to `O=C(Nc1cc(C(=O)N2CCN(c3ccccc3O)CC2)ccc1Cl)c1cccs1`, the “lipid storage change, negative = inhibition” value is 0.607% (inactive) and the cell number change is 5.21%. The like results for `CC1CCCCC1NC(=O)COC(=O)Cc1ccc(Cl)cc1` (configuration not stated) were, in that order, 4.08% (inactive) and -17.8%. With `O=C(Nc1ccc(S(=O)(=O)N2CCCC2)cc1)c1ccc(CN2CCOCC2)cc1`, the “lipid storage change, negative = inhibition” value is -12.9% (inactive) and the cell number change was found to be 0.801%. `S=C(NCc1ccccc1)N1CCn2cccc2C1c1ccncc1` (configuration not stated): the “lipid storage change, negative = inhibition” value is 5.38% (inactive) and the cell number change was 5.96%. Take `CC(=O)c1cccc(NC(=O)NC2CCCc3ccccc32)c1` (configuration not stated): the “lipid storage change, negative = inhibition” value was -3.84% (inactive) and the cell number change was -3.38%. For `COc1ccccc1NC(=O)CCc1c(C)[nH]c(=O)c(C#N)c1C`, in that order: -20.9% (inactive) and 16.5%.

On to `CCc1ccc(-c2ccc(SCc3ccccn3)nn2)cc1`, for which the “lipid storage change, negative = inhibition” value was 1.79% (inactive) and the cell number change is -1.78%. Take `O=C(COC(=O)c1cccc(S(=O)(=O)N2CCCC2)c1)Nc1ccccc1`: the “lipid storage change, negative = inhibition” value is -2.77% (inactive). `Cc1cccc(N2CC(C(=O)NCCC3=CCCCC3)CC2=O)c1C` (configuration not stated): the result was inactive.

Regarding `C=CCN1C(=O)C2(OCCCO2)c2cc(Cl)ccc21`, the Potency was 4.11 µM (active) and the cell number change worked out at 7.73%. The like results for `COc1ccc(C)cc1NC(=O)C1CCN(S(=O)(=O)c2cccc3nonc23)CC1` were, in that order, 3.66 µM (active) and 15.9%. `O=C(NC1CCCCC1)N(CCN1CCCC1)Cc1cc2cc3c(cc2[nH]c1=O)OCCO3`: the compound was called inactive.

Regarding `COc1cccc(C2/C(=C(/O)c3ccc(F)cc3)C(=O)C(=O)N2CCN(C)C)c1` (configuration not stated), the “lipid storage change, negative = inhibition” value was 0.584% (inactive) and the cell number change amounted to 5.93%.

For `O=C(NCC(O)c1ccc2ccccc2c1)c1c(F)cccc1F` (configuration not stated), the “lipid storage change, negative = inhibition” value was 10.9% (inactive) and the cell number change was 4.67%. `Cc1cc(C)n(-c2ccc(Cl)c(C(=O)Nc3ccc(OC(F)(F)F)cc3)n2)n1`: the “lipid storage change, negative = inhibition” value was 19.9% (inactive) and the cell number change came to 14.5%. Regarding `O=S(=O)(Nc1cccc(-n2cnnn2)c1)c1ccccc1`, the outcome was inactive and the cell number change is -16.7%. The like results for `CCCN1Cc2cccc(C(=O)NCCCOC(C)C)c2C1=O` were, in that order, “inactive” and 2.03%. On to `CC(=O)C(Sc1ccc2nnc(-c3ccncc3)n2n1)C(C)=O`, for which the compound was called inactive and the cell number change was 11%.

`Cc1ccc(C)c(NC(=O)CN(C)C(=O)c2sccc2C)c1`: the Potency was 4.61 µM (active). Take `O=C1CCCC2(O)C1C(c1cccc(Br)c1)NC(=O)N2Cc1ccccc1` (configuration not stated): the “lipid storage change, negative = inhibition” value was -9.4% (inactive) and the cell number change was 1.15%.

On to `COc1ccccc1NC(=O)c1ccc2snnc2c1`, for which the “lipid storage change, negative = inhibition” value was 2.87% (inactive) and the cell number change was 5.09%. As to `O=C(NC1CCCN(CCc2ccccc2)C1)C1CCCC1` (configuration not stated), the “lipid storage change, negative = inhibition” value is -3.29% (inactive) and the cell number change is 8.14%.

For the compound `CC(C)N(Cc1ccccc1)S(=O)(=O)c1cccs1`, the “lipid storage change, negative = inhibition” value was -12.8% (inactive).

As to `CC(=O)Nc1nc(-c2cccs2)cs1`, the “lipid storage change, negative = inhibition” value is 11.7% (inactive) and the cell number change was found to be -17%.

With `O=C(COC(=O)C1CC1)NCc1ccccc1`, the “lipid storage change, negative = inhibition” value is 7.58% (inactive).
